From PubChem BioAssay
Gal4-VP16 FLuc = VP16 counterscreen qHTS for inhibitors of ROR gamma transcriptional activity. actives 3.5% (n = 310,000). Potency, µM (series often up to 53.6 µM), inactives show at the highest dose activity, negative = inhibition, most hits filed as inhibitors. Drosophila S2 Gal4-VP16 UAS-luciferase, luminescence, 20 h. AID 2546, 2010;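 further: Gal4-VP16 expression switched on by copper sulfate through the metallothionein promoter; on the % scale 0 is the no-effect control and ±100 the full control effect; nearly all actives have a fitted effect of over 50% in size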
Chronic BCR inh = qHTS Assay to Find Inhibitors of Chronic Active B-Cell Receptor Signaling; ABC-DLBCL IkBa-CBG/CBR reporter, luminescence ratio, 4 h; Potency, µM (series often up to 46.1 µM), inactives show at the highest dose activity change, negative = inhibition, hits mostly inhibitors; actives 0.05% (n = 340,000); AID 493014, 2011; active means well fitted inhibition curve with a large enough effect in the signal ratio, with a control signal flat, not every such curve was filed as active; inconclusive means small, poorly fitted or top-dose-only effect, or effect the other way, or a change in a side signal; the % refers to the signal ratio;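 further: plate controls were basal doxycycline-induced cells for no effect and cells given 10 µM MG132 for full effect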
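Cell line TMD8 (human ABC DLBCL), stably expressing tet-inducible CBG68-IkBa fusion and CBR; IMDM/0.5% FBS; cpd up to 46 uM; dox induction, 4 h, 37C/5% CO2; dual luminescence; green/red ratio; MG132 control.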
uPA surface inh = qHTS for Inhibitors of Cell Surface uPA Generation | actives 0.31% (n = 330,000) | Potency, µM (series often up to 38.3 µM), for the others: top-dose activity change, negative = inhibition, usual class: inhibitors | cell surface uPA generation assay, qHTS; active means well fitted inhibition curve with a large enough effect; inconclusive means small, poorly fitted or top-dose-only effect; inactive means no such curve, though single readings can be large or run the other way; tested in mouse RAW 264.7 cells; further: on the % scale 0 is the no-effect control and ±100 the full control effect; nearly all actives have a fitted effect of over 55% in size
RORgamma inh = qHTS for inhibitors of ROR gamma transcriptional activity | Nuclear receptor ROR-gamma (Mus musculus), P51450 | actives 5.4% (n = 310,000) | Drosophila S2 Gal4-RORgamma UAS-luciferase reporter, 20 h | Potency, µM (titrated, usually from 53.6 µM), for inactives: at the top dose activity change, negative = inhibition, usual class: inhibitors; further: on the % scale 0 is the no-effect control and ±100 the full control effect; nearly all actives have a fitted effect of over 60% in size
Target sequence (P51450 whole entry, looked up, the tested form may be a part): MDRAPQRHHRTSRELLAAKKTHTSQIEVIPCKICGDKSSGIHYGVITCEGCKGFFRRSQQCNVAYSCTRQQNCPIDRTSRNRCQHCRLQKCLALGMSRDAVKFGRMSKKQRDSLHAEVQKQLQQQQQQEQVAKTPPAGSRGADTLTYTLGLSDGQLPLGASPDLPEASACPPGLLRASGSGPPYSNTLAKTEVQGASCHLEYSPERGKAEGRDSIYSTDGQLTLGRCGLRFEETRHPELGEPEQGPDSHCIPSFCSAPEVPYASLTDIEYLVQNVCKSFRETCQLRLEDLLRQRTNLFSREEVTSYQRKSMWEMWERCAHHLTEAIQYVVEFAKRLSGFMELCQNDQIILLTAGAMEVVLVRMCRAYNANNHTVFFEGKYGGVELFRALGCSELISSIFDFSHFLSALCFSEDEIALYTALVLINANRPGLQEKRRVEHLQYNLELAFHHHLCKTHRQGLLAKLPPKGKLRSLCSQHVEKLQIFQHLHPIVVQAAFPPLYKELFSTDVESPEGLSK
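Schneider cells (Drosophila), stable Gal4 DBD–ROR gamma + UAS-luc; 1 hr cmpd preincubation; Cu2+ induction 700 uM final; 20 hr ambient; luminescence.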
a7 integrin act = qHTS for Activators of Integrin-Mediated Alleviation for Muscular Dystrophy. AID 624291, 2012. alpha7betagal myoblasts, beta-gal FDG fluorescence, 48 h. Potency, µM (doses to about 38.3 µM), without a hit: at the highest dose activation, actives largely listed as activators. actives 0.064% (n = 350,000);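 further: 100% = response of the positive control SU9516; nearly all actives have a fitted effect of over 60% in size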
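Alpha7betagal+/- myoblasts (passage 13) were plated 16-24 hr, then exposed to compounds (1:260 dilution of DMSO stock) for 48 hours at 37C. After MPER lysis, β-galactosidase reporter activity was read as FDG fluorescence (ex 480/em 540) after 30 minutes.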
Mito fusion yeast = qHTS Assay for Small Molecule Inhibitors of Mitochondrial Division or Activators of Mitochondrial Fusion; S. cerevisiae fusion-defective mutant growth rescue, CellTiterGlo 48 h; Potency, µM (doses to about 46.1 µM), for the others: at the highest dose growth rescue (activation), usual class: activators; actives 0.23% (n = 320,000); AID 485298, 2010; further: % of control where 0% means no effect; nearly all actives have a fitted effect of over 45% in size
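Growth-rescue viability read-out: after 48 h at the non-permissive 37C in glycerol/ethanol YPEG, yeast mitochondrial fusion mutants are measured by CellTiterGlo luminescence; compounds (23 nl pinned per well) restoring growth score as division inhibitors or fusion activators.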
* marks the source's active call; other numbers are inactive results; ? = inconclusive; . = not tested or not shown; [ ] = another dose, or the depositor's remark. Only some compounds are listed: those with a hit (about 5.5% of all), similar ones and a draw of the others. Unless noted, the call rests on the fitted dose curve; in most records, active means well fitted curve in the direction sought with a large enough effect; inconclusive means small, poorly fitted or top-dose-only effect, or another doubt; inactive means no such curve, though single readings can be large; an effect the other way counts as inactive or inconclusive. Potency means the concentration at half of the fitted maximal effect.

SMILES	Gal4-VP16 FLuc	Chronic BCR inh	uPA surface inh	RORgamma inh	a7 integrin act	Mito fusion yeast
O=C(CNc1ccccc1F)Nc1cccc(S(=O)(=O)N2CCCCC2)c1	.	?	-4.5%	.	-2.5%	-2.8%
S=C(NCc1ccccc1)Nc1ccc2cn[nH]c2c1	-1.4%	1.3%	2.5%	-14.6%	13.1%	-3.0%
CCCCNC(=S)N/N=C/c1ccccc1F	3.16µM*	?	-0.1%	2.51µM*	0.7%	-2.0%
O=C(/C=C\c1ccccc1)c1ccccc1O	26.3%[10 µM]	.	.	17.2%[10 µM]	.	.
CC(C)(C)C(=O)CSc1nc2ccsc2c(=O)n1Cc1ccccc1Cl	.	0.2%	.	.	.	.
O=C(Nc1nc(-c2cc(F)ccc2F)cs1)c1ccccn1	1.26µM*	?	2.8%	0.1µM*	-35.7%	-6.3%
CCn1c(C(c2ccccc2)c2ccccc2)n[nH]c1=S	?	?	9.1%	?	-27.8%	3.7%
OC1OC[C@H](O)[C@H](O)[C@H]1O (stereo partly specified)	-7.5%	.	.	2.9%	.	.
CCCn1c(N2CCN(Cc3ccc(Cl)cc3)CC2)nc2ccccc21	?	2.3%	-11.0%	11.2µM*	-18.3%	?
S=C(c1ccccc1)N1CCN(c2ccccc2)CC1	.	.	1.1%	.	27.7%	.
O=C(Nc1ccc([N+](=O)[O-])cc1)c1nc[nH]c1C(=O)NC1CCCCC1	3.55µM*	-3.2%	2.4%	1.58µM*	16.8%	-13.8%
O=C(N/N=C1/C[C@@H](O)[C@@H](O)[C@@H]2[C@H]3C(=O)N(c4ccc(F)cc4F)C(=O)[C@@H]3CC[C@@H]12)OCc1ccccc1	-5.4%[10 µM]	.	.	-0.3%[10 µM]	.	.
Cc1csc2ncnc(NC3CCN(Cc4ccccc4)CC3)c12	2.82µM*	-8.2%	-5.6%	2.51µM*	?	-0.6%
Cc1sc2ncnc(SCc3ccc(C(=O)O)cc3)c2c1C	-20.6%	3.8%	-19.9%	-1.7%	2.2%	-3.1%
O=C(N/N=C/c1cccc([N+](=O)[O-])c1)c1cccc2cc[nH]c12	1.7%	-19.3%	3.6%	-0.8%	-8.5%	-2.0%
CO[C@H]1COC(=O)C/C=C\[C@H](C)[C@@H](NS(=O)(=O)c2ccc(C)cc2)COC(=O)C/C=C\[C@@H]1C	11.4%[10 µM]	.	.	10.9%[10 µM]	.	.
CCC(=O)Nc1ccc(C(=O)COC(=O)c2nc3nccc(C)n3n2)cc1	.	2.9%	-22.8%	.	19.1%	0.9%
Cc1ccnc(NC(=O)c2cccc(NC(=O)CC3SC(N4CCCCC4)=NC3=O)c2)c1 (stereo unspecified)	.	?	4.0%	.	0.3%	-1.4%
S=c1[nH]ncn1/N=C/c1ccc(Br)cc1	3.98µM*	?	-2.9%	2.24µM*	4.1%	-4.5%
Cc1cccc(C)c1NC(=O)/C(=C/c1ccco1)c1ccccc1	12.6µM*	?	-7.8%	?	6.7%	6.6%
O=C(Nc1nc(-c2ccccc2)c(-c2ccccc2)o1)c1ccc(F)cc1	2.82µM*	?	-4.6%	1.41µM*	-51.0%	-5.8%
Fc1ccc(-[n+]2nc(Nc3ccccc3)sc2-c2cccc(Cl)c2Cl)cc1	?	-25.2%	10.6%	8.91µM*	2.5%	-2.9%
Cc1ccc(C(=O)N/C(=C/c2ccc(-c3ccc([N+](=O)[O-])cc3)o2)C(=O)NCCCN(C)C)cc1	.	.	14.4%	.	-67.4%	.
CCOC(=O)c1cc(-c2ccc(OC)cc2)nc2c1c(C)nn2CCC(N)=S	?	?	1.2%	4.47µM*	-43.0%	-5.9%
COc1ccc(/C=N/NC(=S)Nc2cccc(C(=O)O)c2)cc1	11.2µM*	?	-6.5%	3.55µM*	14.8%	-0.6%
Oc1c(C(c2ccccn2)N2CCCCC2)cc(Cl)c2cccnc12 (stereo unspecified)	?	?	?	2.82µM*	-8.6%	0.2%
